Source: PubChem BioAssay
In the library only some 4.5% were active in any assay of this set; here they are far more common.
FBA Mtb inh – Mtb fructose-bisphosphate aldolase inhibition. purified M. tuberculosis FBA, fluorescence read-out. inhibition, % at 1 µM. P9WQA3. 360,000 tested, 2.3% active; in the data active = inhibition above about 27%;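 note: 0% = vehicle and 100% = reference inhibitor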
Target sequence (P9WQA3 whole entry, looked up): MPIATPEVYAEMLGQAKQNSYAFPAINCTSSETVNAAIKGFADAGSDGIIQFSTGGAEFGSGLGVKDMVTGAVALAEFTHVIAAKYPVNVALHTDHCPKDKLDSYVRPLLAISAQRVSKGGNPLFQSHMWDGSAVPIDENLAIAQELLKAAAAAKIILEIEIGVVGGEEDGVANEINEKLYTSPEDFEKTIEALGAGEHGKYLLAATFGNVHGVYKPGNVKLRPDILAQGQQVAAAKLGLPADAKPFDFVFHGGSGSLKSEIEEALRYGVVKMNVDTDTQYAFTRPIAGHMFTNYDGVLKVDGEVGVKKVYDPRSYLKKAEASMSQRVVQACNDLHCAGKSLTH
PrPC surface inh – inhibitors of human cell surface prion protein PrPC | 370,000 tested, 0.43% active | P04156 | TR-FRET read-out | AID 720596 | inhibition, % at 13.8 µM; in the data active = inhibition above about 24%; note: 0% = median of the test wells and 100% = reference compound wells
PrP UTR inh – inhibition of PrP 5' UTR reporter expression; AID 488862; cell-based PrP 5' UTR mRNA reporter, plate reader; 340,000 tested, 0.35% active; inhibition, % (test concentration not listed); in the data active = inhibition above about 52%; note: 0 = median of the neutral control wells
GDH-TPI inh – counter-screen for M. tuberculosis FBA inhibitors: GDH-TPI coupled enzymes | 360,000 tested, 1.2% active | AID 588335 | inhibition, % at 4.8 µM | GDH-TPI coupled enzyme counterscreen, NADH absorbance; in the data active = inhibition above about 30%;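 note: 0% = DMSO wells and 100% = wells lacking the enzyme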
PfHsp40 rescue – rescue of PfHsp40-mediated yeast toxicity. S. cerevisiae expressing PfHsp40, growth rescue, ATP luminescence. growth rescue, % at 12.5 µM. 340,000 tested, 0.68% active. AID 504582; in the data active = growth rescue above about 28%, passing the limit was not always enough;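 note: yeast W303a lacking pdr1 and pdr3 grown in galactose medium; growth measured after three days at 30 °C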
BJeLR viability – kills HRASV12-expressing BJeLR cells | inhibition, % (test concentration not listed) | AID 1554 | BJeLR (HRASV12) viability, CellTiter-Glo ATP luminescence, 48 h | 300,000 tested, 0.17% active; in the data active = inhibition above about 50%
The depositor's hits bear a star.

For Cc1ccc(C)c(N2CCN(S(=O)(=O)c3c(C)noc3/C=C/N(C)C)CC2)c1 the results were FBA Mtb inh -4.5, PrPC surface inh 7.5, PrP UTR inh -12.3, GDH-TPI inh 36.1*, PfHsp40 rescue 0.7 and BJeLR viability 3.2.
`CCn1c(=O)c(C(=O)NNC(=O)c2ccccc2Cl)c(O)c2ccccc21` gave FBA Mtb inh 0.9, PrPC surface inh 5.1, PrP UTR inh -22.5, GDH-TPI inh 1.5, PfHsp40 rescue 33.9* and BJeLR viability 3.3.
Screening COC(=O)C1CN(Cc2ccc(Cl)cc2)CCS(=O)(=O)N1Cc1cn(Cc2ccc(Cl)cc2)nn1 (centres undefined) returned PrPC surface inh 8.1.
`CCCCCOC(=O)c1c(N)n(CCOC)c2nc3ccccc3nc12` gave FBA Mtb inh active, PrPC surface inh -5.2, PrP UTR inh -26.4, GDH-TPI inh 23.0, PfHsp40 rescue 0.8 and BJeLR viability 9.5.
`Cc1cc[n+](-c2[nH]c(=O)sc2/C=N/N=C(\[O-])c2ccncc2)cc1C` gave FBA Mtb inh -4.4, PrPC surface inh -14.7, PrP UTR inh -12.9, GDH-TPI inh 34.8*, PfHsp40 rescue -0.4 and BJeLR viability -4.8.
Cc1cccc(Cl)c1NC(=O)N1CCCN(c2nc3ccc(Cl)cc3s2)CC1 was read as FBA Mtb inh 4.9, PrPC surface inh 4.5, PrP UTR inh -15.6, GDH-TPI inh -2.0, PfHsp40 rescue -0.2 and BJeLR viability 2.5.
COc1ccc2c(C)c(CC(=O)N3C[C@H]4C[C@@H](C3)c3cccc(=O)n3C4)c(=O)oc2c1C was read as FBA Mtb inh 134.2*, PrPC surface inh 1.4, PrP UTR inh -9.9, GDH-TPI inh 13.7, PfHsp40 rescue 6.8 and BJeLR viability -2.0.
CCOC(=O)Cn1cc(CN2CCS(=O)(=O)N(Cc3ccc(F)cc3)C(C(=O)OC)C2)nn1 (centres undefined) was read as PrPC surface inh -6.0.
For CCCCCN=Cc1c(C)[nH]n(-c2nc3ccccc3s2)c1=O the results were FBA Mtb inh -2.5, PrPC surface inh 5.6, PrP UTR inh 26.8, GDH-TPI inh 22.5, PfHsp40 rescue 0.7 and BJeLR viability 53.3*.
Screening Cn1c(=O)c2[nH]c(NN=Cc3ccc(F)cc3)nc2n(C)c1=O returned FBA Mtb inh -0.8, PrPC surface inh 0.3, PrP UTR inh -41.3, GDH-TPI inh 28.9 and PfHsp40 rescue 0.0.
Screening COc1cccc2[nH]c3c(N4CCC(C(N)=O)CC4)ncnc3c12 returned FBA Mtb inh 182.7*, PrPC surface inh 6.3, PrP UTR inh -7.7, GDH-TPI inh 24.9, PfHsp40 rescue 2.5 and BJeLR viability 1.6.
For NC(=O)NOCc1ccc(Cl)cc1Cl the results were FBA Mtb inh -3.2, PrPC surface inh 4.3, PrP UTR inh -23.2, GDH-TPI inh -1.2, PfHsp40 rescue -1.7 and BJeLR viability 2.4.
For CCOc1ccc(C(=O)NCCCN2CCOCC2)cc1OCC the results were FBA Mtb inh active, PrPC surface inh -6.9, PrP UTR inh -4.3, GDH-TPI inh 2.2, PfHsp40 rescue -0.4 and BJeLR viability -3.2.
COc1ccc(-c2cc(=O)c3cc(O)ccc3o2)cc1 was read as FBA Mtb inh 1.0, PrPC surface inh 6.7, PrP UTR inh -16.0, GDH-TPI inh 29.2, PfHsp40 rescue 0.0 and BJeLR viability -5.3.
`CCN1/C(=C/C(C)=C/c2sc3ccccc3[n+]2CC)Sc2ccccc21` gave FBA Mtb inh -1.8, PrPC surface inh 12.7, PrP UTR inh 28.0, GDH-TPI inh 0.0, PfHsp40 rescue 0.8 and BJeLR viability 63.5*.
For O=C(NCc1ccco1)/C(=C/c1ccccc1)NC(=O)c1ccco1 the results were FBA Mtb inh 5.8, PrPC surface inh -3.0, PrP UTR inh 2.2, GDH-TPI inh 6.2, PfHsp40 rescue -1.1 and BJeLR viability -6.4.
Screening CCCCOCCCNC(=O)C[C@H]1C(=O)N(Cc2ccc(OC)cc2)C2=CCCCC[C@@]21C(=O)OC returned PrPC surface inh -8.5.
Screening CCN=c1scc(C)n1/N=C/c1cc(Br)c(O)c(OC)c1 returned FBA Mtb inh 0.3, PrPC surface inh 2.1, PrP UTR inh -32.9, GDH-TPI inh 31.7*, PfHsp40 rescue 0.3 and BJeLR viability -2.3.
For CC(C)C[C@H](NC(C)(C)C(=O)NC1CCCCC1)C(=O)NCC(c1ccccc1)c1ccccc1 the results were PrPC surface inh -2.5.
`Oc1ccccc1-c1cc(-c2ccc(F)cc2)n[nH]1` gave FBA Mtb inh 0.0, PrPC surface inh -2.9, PrP UTR inh -65.8, GDH-TPI inh 9.6, PfHsp40 rescue 170.2* and BJeLR viability -6.9.
O=C(Nc1cccc(-c2nc3ccccc3s2)c1)c1cccs1 was read as FBA Mtb inh -5.3, PrPC surface inh 4.9, PrP UTR inh -30.1, GDH-TPI inh 5.9, PfHsp40 rescue 403.4* and BJeLR viability -1.8.
`COc1ccccc1C(=O)NC1CCN(C(=S)NCCc2ccccc2)CC1` gave FBA Mtb inh 2.0, PrPC surface inh 0.4, PrP UTR inh -15.4, GDH-TPI inh 1.3, PfHsp40 rescue 0.8 and BJeLR viability -3.8.
Screening O=C(NC1CCCCCCC1)C1c2ccccc2C(=O)N1Cc1ccco1 (centres undefined) returned FBA Mtb inh 3.3, PrPC surface inh 7.7, PrP UTR inh -22.9, GDH-TPI inh 2.0, PfHsp40 rescue -0.2 and BJeLR viability 7.2.
`CSc1nc(=S)c2[nH]c(=S)[nH]c2[nH]1` gave FBA Mtb inh -1.9, PrPC surface inh 10.9, PrP UTR inh -11.1, GDH-TPI inh 32.6*, PfHsp40 rescue -0.6 and BJeLR viability -7.7.
`NNC(=O)/C(=C\c1ccco1)NC(=O)c1ccco1` gave FBA Mtb inh -0.9, PrPC surface inh 3.3, PrP UTR inh -9.0, GDH-TPI inh 35.0*, PfHsp40 rescue 0.6 and BJeLR viability -9.7.
`CCCCCCCCN1C(=O)[C@@H](CC(=O)NCc2cccs2)C[C@@]2(C(=O)OC)C1=C[C@H](C(C)C)O[C@@H]2C1CC1` gave PrPC surface inh 2.7.
`CCCCC1(C)Nc2ccccc2-c2nc3ccccc3n21` (centres undefined) gave FBA Mtb inh active, PrPC surface inh 6.1, PrP UTR inh -77.5, GDH-TPI inh 8.3, PfHsp40 rescue 0.0 and BJeLR viability 2.0.
CCN(CC)Cc1nc2nc(Cl)c(Cl)nc2[nH]1 was read as FBA Mtb inh 1.1, PrPC surface inh 0.0 and GDH-TPI inh 37.2*.
